The panel holds about 83,000 compounds, 20% with a hit somewhere; the sample as a whole holds those more often.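 Testing used 96-well plates and a 48-hour single-concentration exposure. Example: -40 means 40% of the starting cells died.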 Calls of active or inactive are those of the source. The calls were made as follows: active = growth percent below 10; inactive = the rest.
Tests used:
Assay in all cases: NCI-60 one-dose screen, 48 h (100 = growth as untreated, 0 = no growth, -100 = all killed)
Details in all cases: 10 µM
EKVX NSCLC = system: EKVX NSCLC
SN12C renal = system: SN12C renal
UO-31 renal = system: UO-31 renal
TK-10 renal = system: TK-10 renal
ACHN renal = system: ACHN renal
CAKI-1 renal = system: CAKI-1 renal
A498 renal = system: A498 renal
CCRF-CEM leukemia = system: CCRF-CEM leukemia
MOLT-4 leukemia = system: MOLT-4 leukemia
SR leukemia = system: SR leukemia
RPMI-8226 leukemia = system: RPMI-8226 leukemia
OVCAR-8 ovarian = system: OVCAR-8 ovarian
OVCAR-5 ovarian = system: OVCAR-5 ovarian
OVCAR-4 ovarian = system: OVCAR-4 ovarian
SK-OV-3 ovarian = system: SK-OV-3 ovarian
IGROV1 ovarian = system: IGROV1 ovarian
OVCAR-3 ovarian = system: OVCAR-3 ovarian
HS 578T breast = system: HS 578T breast
NCI/ADR-RES ovarian = system: NCI/ADR-RES ovarian

Measured: growth

NC(=O)C12C(=O)NC(=O)C1(C(=O)O)C21CCCC1 (stereo not drawn)
inactive: EKVX NSCLC 106% | SN12C renal 101% | UO-31 renal 75.8% | TK-10 renal 111% | ACHN renal 112% | CAKI-1 renal 112% | A498 renal 114% | CCRF-CEM leukemia 96.9% | MOLT-4 leukemia 97.2% | SR leukemia 106% | RPMI-8226 leukemia 94.6% | OVCAR-8 ovarian 104% | OVCAR-5 ovarian 110% | OVCAR-4 ovarian 104% | SK-OV-3 ovarian 116% | IGROV1 ovarian 106% | OVCAR-3 ovarian 116% | HS 578T breast 107% | NCI/ADR-RES ovarian 114%

Cn1c([N+](=O)[O-])cnc1/C=C1\Oc2ccc(Br)cc2C1=O
active: SN12C renal -2.34% | UO-31 renal -38.4% | TK-10 renal -33.3% | ACHN renal -41.6% | CAKI-1 renal -21.6% | A498 renal -29.7% | CCRF-CEM leukemia 5.39% | MOLT-4 leukemia -14.1% | SR leukemia 6.49% | RPMI-8226 leukemia 6.2% | OVCAR-8 ovarian -11.3% | OVCAR-5 ovarian -19.1% | OVCAR-4 ovarian 3.03% | SK-OV-3 ovarian -7.97% | IGROV1 ovarian -21.6% | OVCAR-3 ovarian -37.3% | HS 578T breast -17.8% | NCI/ADR-RES ovarian 6.72%

CCN(CC)CC(O)CNc1ccnc2cc(Cl)c(Cl)cc12 (stereo not drawn)
inactive: EKVX NSCLC 92% | SN12C renal 79% | UO-31 renal 53.7% | TK-10 renal 95.2% | ACHN renal 98.4% | CAKI-1 renal 80.7% | A498 renal 98.7% | CCRF-CEM leukemia 94.9% | MOLT-4 leukemia 82.3% | SR leukemia 28.4% | RPMI-8226 leukemia 90.3% | OVCAR-8 ovarian 84.3% | OVCAR-4 ovarian 85.9% | SK-OV-3 ovarian 106% | IGROV1 ovarian 91.1% | OVCAR-3 ovarian 92.5% | HS 578T breast 103% | NCI/ADR-RES ovarian 87.1%

COc1cc(C2C=C(c3ccc(Cl)cc3)N=C3SC(C)=CN32)cc(OC)c1OC (stereo not drawn)
active: SR leukemia 9.45%
inactive: SN12C renal 90.6% | UO-31 renal 79.3% | TK-10 renal 71% | ACHN renal 105% | CAKI-1 renal 88.7% | A498 renal 86.1% | CCRF-CEM leukemia 89.2% | MOLT-4 leukemia 80.2% | RPMI-8226 leukemia 47.5% | OVCAR-8 ovarian 93.6% | OVCAR-5 ovarian 85.2% | OVCAR-4 ovarian 77.4% | SK-OV-3 ovarian 118% | IGROV1 ovarian 96.6% | OVCAR-3 ovarian 103% | HS 578T breast 101% | NCI/ADR-RES ovarian 97.6%

COc1ccc(C2C=C(c3ccc(Cl)cc3)N=C3SC=CN32)c(Br)c1 (stereo not drawn)
inactive: SN12C renal 67.6% | UO-31 renal 84.3% | TK-10 renal 83.5% | ACHN renal 67.7% | CAKI-1 renal 54.1% | A498 renal 89.7% | CCRF-CEM leukemia 71.7% | MOLT-4 leukemia 53.1% | SR leukemia 59.2% | RPMI-8226 leukemia 52.3% | OVCAR-5 ovarian 98.2% | OVCAR-4 ovarian 80.9% | SK-OV-3 ovarian 117% | IGROV1 ovarian 98.1% | OVCAR-3 ovarian 60.5% | HS 578T breast 94.8% | NCI/ADR-RES ovarian 89.9%

N=C(N)c1ccc(-c2ccc(-c3cccs3)s2)nc1
active: A498 renal -25.6% | SR leukemia -9.12% | RPMI-8226 leukemia -24.2%
inactive: SN12C renal 60.9% | TK-10 renal 47.3% | ACHN renal 56.7% | CAKI-1 renal 34.2% | CCRF-CEM leukemia 31.6% | MOLT-4 leukemia 17.3% | OVCAR-5 ovarian 62.5% | OVCAR-4 ovarian 34.7% | SK-OV-3 ovarian 63.4% | IGROV1 ovarian 70.4% | OVCAR-3 ovarian 38.6% | HS 578T breast 80.1% | NCI/ADR-RES ovarian 84.8%

COc1cc(-c2cc(/C=C/C(C)=O)[nH]n2)cc(OC)c1OC
inactive: SN12C renal 67.5% | UO-31 renal 52.4% | TK-10 renal 73.8% | ACHN renal 78.7% | CAKI-1 renal 55.2% | A498 renal 90.7% | CCRF-CEM leukemia 20% | MOLT-4 leukemia 71.2% | RPMI-8226 leukemia 22.8% | OVCAR-8 ovarian 73.5% | OVCAR-5 ovarian 94.5% | OVCAR-4 ovarian 70.8% | SK-OV-3 ovarian 109% | IGROV1 ovarian 73.8% | OVCAR-3 ovarian 85.2% | HS 578T breast 91.8% | NCI/ADR-RES ovarian 80.7%
active: SR leukemia 4.57%

Oc1cc(O)c(Br)cc1Br
inactive: SN12C renal 101% | UO-31 renal 85.2% | TK-10 renal 94.3% | ACHN renal 103% | CAKI-1 renal 95.9% | A498 renal 96.7% | CCRF-CEM leukemia 95.4% | MOLT-4 leukemia 93.1% | SR leukemia 85.7% | RPMI-8226 leukemia 99.4% | OVCAR-8 ovarian 103% | OVCAR-5 ovarian 107% | OVCAR-4 ovarian 98.2% | SK-OV-3 ovarian 107% | IGROV1 ovarian 102% | OVCAR-3 ovarian 110% | HS 578T breast 107% | NCI/ADR-RES ovarian 105%

CN(C)Cc1cccs1
inactive: EKVX NSCLC 103% | UO-31 renal 82.9% | TK-10 renal 101% | ACHN renal 96.7% | CAKI-1 renal 98.3% | A498 renal 117% | MOLT-4 leukemia 96.3% | SR leukemia 114% | RPMI-8226 leukemia 102% | OVCAR-8 ovarian 97% | OVCAR-5 ovarian 98.5% | OVCAR-4 ovarian 109% | SK-OV-3 ovarian 87.8% | OVCAR-3 ovarian 101% | HS 578T breast 102% | NCI/ADR-RES ovarian 101%

— PubChem BioAssay (NCI)
